# Assay results from PubChem BioAssay (NCATS).
# Several values for one entry are separate records, joined by “and”; a condition that tells them apart may be missing. Equal values may be shown once. A number with no mark means an inactive call. Inconclusive results are not listed. Entries that show only a call come without a potency. Activity calls are given as the source filed them. Unless noted, calls come from the whole dose curve; as a rule, active = well fitted curve in the direction sought with a large enough effect; inconclusive = small, poorly fitted or top-dose-only effect, or another doubt; inactive = no such curve, though single readings can be large; an effect the other way counts as inactive or inconclusive.
# How the values were obtained:
# [1] = S16 Schwann cell viability assay (CellTiter-Glo assay) (AID 624031);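 note: cellular ATP luminescence as a viability measure; series mostly up to about 58 µM; nearly all actives have a fitted effect of over 70% in size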
# Outline: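 Untransfected S16 rat Schwann cells; compound 24 h, 37 °C/5% CO2; CellTiter-Glo ATP luminescence. % activity vs no-cell wells and DMSO controls (0%); concentration-effect curves classed by r2, response magnitude, activity.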
# [2] = S16 Schwann cell PMP22 intronic element beta-lactamase assay (AID 624044; calls by dose curve; note: nearly all actives have a fitted effect of over 15% in size)
# Outline: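 Beta-lactamase reporter under a PMP22 intronic regulatory element in stable S16 rat Schwann cells; 24 h compound exposure. 460 nm blue signal normalized between DMSO (0%) and potassium clavulanate, with 535 nm FRET tracking viability; curves classed by r2 and response.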
# [3] = qHTS Assay for Identifying Gametocytocidal Compounds (AID 743244);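 note: actives lower the fluorescent signal which means gametocytes are killed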; conditions: P. falciparum 3D7 stage III-V gametocytes, alamarBlue, 72 h; max response: active compounds read low
# Outline: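 Compounds are pinned into medium, gametocytes (stage III–V, 3D7, 20,000 cells/well) added, and plates held 72 h at 37 °C in 5% CO2. AlamarBlue follows for 24 h before fluorescence reading.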
# [4] = S16 Schwann cell PMP22 intronic element firefly luciferase assay (AID 624032); note: series mostly up to about 58 µM; nearly all actives have a fitted effect of over 30% in size
# Outline: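 Rat S16 Schwann cells stably carrying a PMP22 intronic element-driven Fluc reporter were seeded overnight, then exposed to compounds for 24 h at 37 °C. Luminescence was normalized to PTC124 (positive control) and DMSO (0% activity).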
# [5] = qHTS assay for small molecule agonists of the antioxidant response element (ARE) signaling pathway (AID 651741; active = well fitted activation curve with a large enough effect in the signal ratio; the % refers to the signal ratio; note: potency is the fitted concentration of half-maximal effect)
# Outline: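 Reporter: beta-lactamase under ARE, stably in HepG2. Exposure: 16 h, 37 C, compounds delivered in DMSO by pin tool after 5 h cell preincubation. Readout: FRET substrate fluorescence after 2 h at RT.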
# [6] = qHTS assay for small molecule disruptors of the mitochondrial membrane potential - 5 hr assay (AID 651755; calls by dose curve; note: nearly all actives have a fitted effect of over 40% in size; note: potency is the fitted concentration of half-maximal effect)
# Outline: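 Seed HepG2 overnight, add compound, incubate 5 hr at 37C and 5% CO2, stain 30 min with Mito-MPS, then measure monomer (490/535 nm) and aggregate (540/590 nm) fluorescence.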
# [7] = biological target: Tumor necrosis factor (Homo sapiens) (UniProt P01375); assay: qHTS assay to identify small molecules that stimulate Tumor Necrosis Factor-alpha (TNF-alpha) secretion (AID 651757; active = well fitted curve in the direction sought with a large enough effect in the signal ratio; the % refers to the signal ratio)
# Tumor necrosis factor (Homo sapiens), sequence (P01375 whole entry, looked up): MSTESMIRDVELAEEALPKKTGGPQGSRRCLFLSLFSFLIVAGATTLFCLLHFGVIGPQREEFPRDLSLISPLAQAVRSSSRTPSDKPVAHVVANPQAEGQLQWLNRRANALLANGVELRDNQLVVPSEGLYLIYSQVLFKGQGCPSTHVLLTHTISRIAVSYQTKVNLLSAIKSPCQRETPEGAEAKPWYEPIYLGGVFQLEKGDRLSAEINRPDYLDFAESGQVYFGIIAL
# Outline: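 Human monocytic THP-1 cells are plated, treated with compound and held at 37 C for 17 hrs. Labeled anti-TNF-alpha antibody mixture is then added; after 3 hr at room temperature, TR-FRET signal reports secreted TNF-alpha.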
# [8] = qHTS assay to identify small molecules that stimulate interleukin-8 (IL-8) secretion (AID 651758; active = well fitted activation curve with a large enough effect in the signal ratio; the % refers to the signal ratio)
# Outline: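 Quantitative HTS in THP-1 monocytic cells at 2000 cells per well, with 16 hrs compound incubation at 37 C. IL-8 in the medium was then quantified by HTRF immunoassay, read after 1-3 hrs at room temperature.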
# [9] = qHTS assay for environmental chemicals that activate the Aryl hydrocarbon Receptor (AhR) signaling pathway (AID 651777); conditions: 1A2-DRE human hepatoma cells, luciferase, 24 h; active compounds read high; note: nearly all actives have a fitted effect of over 15% in size
# Outline: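 Luminescence read-out: One-Glo added for 30 min at RT after 24 hr compound treatment (37 C, 5% CO2) of human hepatoma cells expressing a DRE/CYP1A2 promoter–luciferase reporter; increased signal indicates AhR activation.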
# [10] = biological target: Peroxisome proliferator-activated receptor alpha (Homo sapiens) (UniProt Q07869); assay: qHTS assay for small molecule agonists of the peroxisome proliferator-activated receptor alpha (PPARalpha) signaling pathway (AID 651778); conditions: PathHunter PPARalpha complementation, chemiluminescence, 6 h; active compounds read high
# Peroxisome proliferator-activated receptor alpha (Homo sapiens), sequence (Q07869 whole entry, looked up): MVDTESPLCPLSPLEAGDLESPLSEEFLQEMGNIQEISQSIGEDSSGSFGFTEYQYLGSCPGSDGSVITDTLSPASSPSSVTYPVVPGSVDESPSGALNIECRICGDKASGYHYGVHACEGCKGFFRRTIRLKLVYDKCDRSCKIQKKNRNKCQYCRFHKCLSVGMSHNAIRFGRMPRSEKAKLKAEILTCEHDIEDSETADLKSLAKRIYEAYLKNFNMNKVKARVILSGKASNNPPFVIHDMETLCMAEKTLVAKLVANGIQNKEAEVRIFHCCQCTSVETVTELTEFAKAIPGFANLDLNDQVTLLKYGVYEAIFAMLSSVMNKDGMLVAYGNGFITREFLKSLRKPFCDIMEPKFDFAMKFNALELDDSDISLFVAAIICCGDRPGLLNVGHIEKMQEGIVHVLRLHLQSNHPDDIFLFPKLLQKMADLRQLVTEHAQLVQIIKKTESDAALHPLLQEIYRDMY
# Outline: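 Cells plated at 2,000/well and held overnight at 37 C, 5% CO2, then compound added by pin tool for 6 hr; after PathHunter detection reagent and 60 min at room temperature, chemiluminescence from enzyme complementation was read.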
# [11] = biological target: Nuclear receptor ROR-gamma (Homo sapiens) (UniProt P51449); assay: qHTS assay for small molecule antagonists of the retinoid-related orphan receptor gamma (ROR-gamma) signaling pathway (AID 651802);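 note: CHO cells with doxycycline-induced ROR-gamma expression; series mostly up to about 92 µM; nearly all actives have a fitted effect of over 60% in size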
# Nuclear receptor ROR-gamma (Homo sapiens), sequence (P51449 whole entry, looked up): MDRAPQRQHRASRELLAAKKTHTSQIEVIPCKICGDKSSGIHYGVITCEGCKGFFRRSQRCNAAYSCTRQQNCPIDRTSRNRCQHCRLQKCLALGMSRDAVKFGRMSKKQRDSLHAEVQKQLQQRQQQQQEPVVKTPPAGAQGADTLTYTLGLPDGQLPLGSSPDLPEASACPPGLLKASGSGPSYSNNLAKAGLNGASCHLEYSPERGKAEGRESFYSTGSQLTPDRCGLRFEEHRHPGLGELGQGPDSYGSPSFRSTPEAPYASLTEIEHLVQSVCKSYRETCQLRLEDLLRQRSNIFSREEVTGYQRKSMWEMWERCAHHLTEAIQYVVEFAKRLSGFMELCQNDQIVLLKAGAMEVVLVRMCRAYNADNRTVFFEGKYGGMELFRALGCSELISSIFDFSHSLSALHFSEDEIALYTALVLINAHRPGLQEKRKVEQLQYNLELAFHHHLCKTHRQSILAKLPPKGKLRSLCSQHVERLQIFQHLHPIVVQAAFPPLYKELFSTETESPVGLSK
# Outline: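 Steps: cells dispensed; compound or DMSO transferred by pin tool; doxycycline added to induce the ROR response element-driven luciferase; plates held 16hr at 37C; ONE-Glo added and luminescence measured.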
# [12] = qHTS assay for small molecule agonists of the antioxidant response element (ARE) signaling pathway measured by Nrf2-dependant transcriptional activity (AID 720636; active = well fitted curve in the direction sought with a large enough effect in the repeat runs; an effect the other way counts as inactive or inconclusive;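 note: HepG2 cells with an ARE-driven luciferase reporter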)
# Outline: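 HepG2 ARE-luc reporter line, 1% dialyzed FBS; 6 hr attachment at 37 C, compound pinned in, 16 hr at 37 C/5% CO2; ONE-Glo, 30 min RT, luminescence read.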
# [13] = qHTS assay for small molecule agonists of the antioxidant response element (ARE) signaling pathway measured by Nrf2-dependant transcriptional activity - cell viability counter screen (AID 720653; active = well fitted curve in the direction sought with a large enough effect in the repeat runs; an effect the other way counts as inactive or inconclusive); conditions: ARE-bla HepG2 viability, CellTiter-Glo ATP luminescence, 16 h; active compounds read low
# Outline: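 ARE-bla HepG2 cells (2,000/well) rested 5 hrs at 37C/5% CO2, then exposed to compounds in DMSO for 16 hrs. Viability was read in the same wells as intracellular ATP by luminescence, 30 min at room temperature after reagent addition.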
# [14] = qHTS assay for cell viability of HEK293 cells (AID 743288); conditions: ATP luminescence (CellTiter-Glo), 18 h, active compounds read low; note: nearly all actives have a fitted effect of over 50% in size
# Outline: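 ATP luminescence (CellTiter-Glo) reports metabolically competent cell number after parental HEK293 cells, 2,000/well, were treated with DMSO-dissolved compounds for 18 h at 37 C; reagent incubation 30 min, room temperature.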
# [15] = qHTS assay for cell viability of the p53RE-bla HCT-116 cell line (AID 743292); note: nearly all actives have a fitted effect of over 55% in size
# Outline: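 Luminescent ATP quantitation (CellTiter-Glo) served as the viability read-out; reagent was added after 16 h compound exposure at 37 C and read after 30 min at room temperature. Cells: p53RE-bla HCT-116, 4,000 per well.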
# [16] = qHTS assay for small molecule activators of the p53 signaling pathway (AID 651743; active = well fitted activation curve with a large enough effect in the signal ratio, not every such curve was filed as active; the % refers to the signal ratio; note: series mostly up to about 92 µM); conditions: HCT-116 p53RE-bla, beta-lactamase FRET ratio, 16 h; active compounds read high
# Outline: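 Agonist-mode quantitative HTS in HCT-116 cells carrying a p53-response-element beta-lactamase reporter; 16 h compound treatment at 37 C, then FRET substrate loading for 2 h at room temperature and fluorescence read.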
# [17] = qHTS assay for small molecule activators of the nuclear factor-kappa B (NF-kB) signaling pathway (AID 651749; active = well fitted activation curve with a large enough effect in the signal ratio; the % refers to the signal ratio; note: series mostly up to about 77 µM); conditions: NF-kB-bla ME-180 cells, beta-lactamase FRET ratio, 16 h; active compounds read high
# Outline: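 Human ME-180 cervical cells with an NF-kB-bla construct; compounds added via 23 nL pin transfer, DMSO as vehicle; incubation 16 hr. Reporter activity measured by FRET disruption.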
# [18] = qHTS assay for small molecule disruptors of the mitochondrial membrane potential - 1 hr assay (AID 651754; calls by dose curve; note: potency is the fitted concentration of half-maximal effect; nearly all actives have a fitted effect of over 35% in size)
# Outline: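 Loss of mitochondrial potential shifts the cationic dye from red mitochondrial aggregates to green cytoplasmic monomers. Cells (HepG2) are treated with compound for 1 hr before a 30 min dye incubation at 37C.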
compound,measurement,setting,value
NNC(=O)CP(=O)(c1ccccc1)c1ccccc1,outcome,[1],inactive
same,outcome,[2],inactive
same,max response,[3],-4.41%
O=C1CC[C@@H](C(=O)O)N1,outcome,[1],inactive
same,Potency,[4],inactive
same,max response,[3],-5.19%
O=C(O)c1cc(=O)c2ccccc2o1,outcome,[1],inactive
same,Potency,[4],inactive
same,max response,[3],42.7%
O=C(O)CCC(=O)O,outcome,[1],inactive
same,Potency,[4],inactive
same,max response,[3],4.69%
CCOC(N)=O,outcome,[1],inactive
same,Potency,[4],inactive
same,max response,[3],-2.14%
O=C(O)Cc1cn(-c2ccccc2)nc1-c1ccc(Cl)cc1,outcome,[1],inactive
same,Potency,[4],inactive
same,max response,[3],6.52%
Cc1c(I)c(=O)n(-c2ccccc2)n1C,outcome,[1],inactive
same,Potency,[4],inactive
same,max response,[3],4.77%
CCN(CC)C(=O)c1cccc(C)c1,outcome,[1],inactive
same,outcome,[2],inactive
same,Potency,[5],inactive
same,Potency,[6],inactive
same,outcome,[7],inactive
same,outcome,[8],inactive
same,activation,[9],-1.83% and 2%
same,max response,[10],-2.42% and -0.716%
same,outcome,[11],inactive
same,outcome,[12],inactive
same,max response,[13],-1.02% and 2.48%
same,max response,[3],18.7%
same,max response,[14],4.9% and -5.34%
same,outcome,[15],inactive
O=C(O)c1ccccc1C(=O)Nc1ccc(S(=O)(=O)Nc2nccs2)cc1,outcome,[1],inactive
same,Potency,[4],inactive
same,max response,[3],31%
CC[N+](C)(CC)CCOC(=O)C1c2ccccc2Oc2ccccc21,outcome,[1],inactive
same,Potency,[4],inactive
same,max response,[3],7.42%
Cc1[nH]c(C)c(Cl)c(=O)c1Cl,outcome,[1],inactive
same,Potency,[4],inactive
same,max response,[3],-2.25%
C[C@@H]1CCC[C@H](C)N1,outcome,[1],inactive
same,Potency,[4],inactive
same,max response,[3],20.8%
OCC(O)CS (configuration not stated),outcome,[1],inactive
same,Potency,[4],inactive
same,max response,[3],0.0928%
CC(=O)N(CC(O)CO)c1c(I)c(C(=O)NCC(O)CO)c(I)c(C(=O)NCC(O)CO)c1I (configuration not stated),outcome,[1],inactive
same,Potency,[4],inactive
same,max response,[3],-11.4%
O=c1[nH]c(=O)c2ccccc2o1,outcome,[1],inactive
same,Potency,[4],inactive
same,max response,[3],-4.26%
Cn1c(=O)c2c(ncn2CCO)n(C)c1=O,outcome,[1],inactive
same,Potency,[4],inactive
same,max response,[3],6.91%
NS(=O)(=O)c1cc(-c2nn[nH]n2)c(NCc2cccs2)cc1Cl,outcome,[1],inactive
same,Potency,[4],inactive
same,max response,[3],54.3%
O=C(O)CCCc1ccccc1,outcome,[1],inactive
same,Potency,[4],inactive
same,max response,[3],13.9%
Nc1ncnc2c1ncn2[C@@H]1O[C@H](COP(=O)(O)O)[C@@H](O)[C@H]1O,outcome,[1],inactive
same,Potency,[4],inactive
same,max response,[3],-1.97%
CC(CSC(=O)c1ccccc1)C(=O)N1C[C@@H](Sc2ccccc2)C[C@H]1C(=O)O (some centres not stated),outcome,[1],inactive
same,Potency,[4],inactive
same,max response,[3],2.09%
CCc1cccc(CC)c1NC(=O)CN(CC(=O)O)CC(=O)O,outcome,[1],inactive
same,Potency,[4],inactive
same,max response,[3],12.1%
CC(=O)OC[C@H]1O[C@@](COC(C)=O)(O[C@H]2O[C@H](COC(C)=O)[C@@H](OC(C)=O)[C@H](OC(C)=O)[C@H]2OC(C)=O)[C@@H](OC(C)=O)[C@@H]1OC(C)=O,outcome,[1],inactive
same,Potency,[4],inactive
same,max response,[3],-6.87%
O=C1c2cccc(O)c2C(=O)c2c(O)cccc21,outcome,[1],inactive
same,outcome,[2],inactive
same,Potency,[5],29.8 µM (active)
same,activation,[16],3.77%
same,activation,[17],-0.734%
same,Potency,[18],4.73 µM (active)
same,Potency,[6],7.5 µM (active)
same,outcome,[7],inactive
same,activation,[9],5.57%
same,max response,[10],-5.75%
same,outcome,[11],inactive
same,max response,[3],2.37%
same,max response,[14],-10.2%
same,outcome,[15],inactive
NS(=O)(=O)c1ccc(NC(=O)CCC(=O)O)cc1,outcome,[1],inactive
same,Potency,[4],inactive
same,max response,[3],-3.82%
Cc1cc(-n2nc3ccc(Cl)cc3n2)c(O)c(C(C)(C)C)c1,outcome,[1],inactive
same,Potency,[4],inactive
same,max response,[3],-8.61%
O=c1[nH]c2cc(C(F)(F)F)c(N3CCOCC3)cc2n(CP(=O)(O)O)c1=O,outcome,[1],inactive
same,Potency,[4],inactive
same,max response,[3],2.6%
Cc1ccc(S(=O)(=O)NC(=O)NC2CCCCC2)cc1,outcome,[1],inactive
same,max response,[3],0.0407%
O=C1c2ccccc2S(=O)(=O)N1CCCCN1CCN(c2ncccn2)CC1,outcome,[1],inactive
same,max response,[3],-4.4%
C[N+](C)(C)CC(O)CC(=O)[O-] (configuration not stated),max response,[3],-7.85%
CC1(c2ccccc2)OC(C(=O)O)=CC1=O (configuration not stated),max response,[3],25.1%
C=CCSCC1Nc2cc(Cl)c(S(N)(=O)=O)cc2S(=O)(=O)N1 (configuration not stated),outcome,[1],inactive
same,max response,[3],15.7%
CN1CCCN=C1COC(=O)C(O)(c1ccccc1)C1CCCCC1 (configuration not stated),Potency,[4],inactive
same,outcome,[2],inactive
same,max response,[3],-2.61%
CC[C@H](C)[C@H](N)C(=O)O,max response,[3],-11.6%
